According to PubChem BioAssay AID1778 (Sanford-Burnham Center for Chemical Genomics, 2009):
Among all 290,000 compounds or so, about 260 (0.09%) were called active. Shown is part of a subset that was picked to be rich in actives. Measured potencies and affinities stand elsewhere. Unmarked numbers belong to inactive results. Rule as the data show it: active = inhibition above about 50%; inactive = the rest.

What follows are compounds tested against Kappa-type opioid receptor (Homo sapiens) (UniProt P41145) (assay: KOR antagonists, beta-arrestin recruitment, cell-based, luminescence, uHTS (AID 1778)). Conditions: antagonist mode, active compounds read high; at 10 µM unless noted.
Sequence of Kappa-type opioid receptor (Homo sapiens) (P41145 whole entry, looked up): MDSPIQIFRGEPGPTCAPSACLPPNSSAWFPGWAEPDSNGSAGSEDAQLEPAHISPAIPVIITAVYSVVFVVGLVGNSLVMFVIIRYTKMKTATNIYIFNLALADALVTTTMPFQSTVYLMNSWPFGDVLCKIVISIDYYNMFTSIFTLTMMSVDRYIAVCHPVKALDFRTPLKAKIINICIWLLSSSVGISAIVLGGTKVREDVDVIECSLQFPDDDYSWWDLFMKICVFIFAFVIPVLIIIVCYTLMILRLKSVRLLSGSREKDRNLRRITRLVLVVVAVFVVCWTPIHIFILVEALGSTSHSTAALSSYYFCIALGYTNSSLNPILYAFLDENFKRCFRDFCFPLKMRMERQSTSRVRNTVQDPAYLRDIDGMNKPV

**Q.** `COc1ccccc1OC(C)C(=O)NNC(=S)NC1CCCC1` (centres undefined) was tested. Which inhibition did it give?
**A.** Its inhibition is 1.5%.

**Q.** Which inhibition does the source give for `C=CCNC(=S)N/N=C(\C)c1cccc(OC)c1` here?
**A.** Its inhibition is 26.1%.

**Q.** With `CCN1CCN(CCC(=O)Nc2ccc(C)cc2)CC1` as the compound, how does the inhibition read?
**A.** The inhibition was -48.9% [at 20 µM].

**Q.** Which inhibition does the source give for `C/C(=N\NC(=O)c1ccccn1)C12CC3CC(CC(C3)C1)C2` here?
**A.** Its inhibition is -17.6%.

**Q.** With `Cc1nn(C)cc1S(=O)(=O)Nc1ccc(F)c(F)c1` as the compound, how does the inhibition read?
**A.** Its inhibition is 9%.

**Q.** `C/C=C(/C)C(=O)O[C@@H]1c2cc3c(c(OC)c2-c2c(cc(OC)c(OC)c2OC)[C@@H](OC(C)=O)[C@@H](C)[C@H]1C)OCO3` was tested. Which inhibition did it give?
**A.** Its inhibition is 10.7%.

**Q.** Which inhibition does the source give for `CCCCCC(=O)N/N=C(\C)c1ccccn1` here?
**A.** Its inhibition is 10.5%.

**Q.** For `COc1ccccc1N(CC(O)COc1ccccc1)S(=O)(=O)c1ccccc1` (centres undefined), which inhibition is on record?
**A.** Its inhibition is 25.7%.

**Q.** For `Oc1[nH]c(N=C2N=c3ccccc3=N2)c2ccccc12`, which inhibition is on record?
**A.** The inhibition was 59.4% (active).

**Q.** With `COc1ccc(CC(=O)Nc2ccc(OC)nc2)cc1` as the compound, how does the inhibition read?
**A.** Its inhibition is 35.7%.

**Q.** How did the inhibition turn out when `Fc1ccc(-c2ccnc(=S)[nH]2)cc1` was run?
**A.** The inhibition was 2.9%.

**Q.** For `CC(=O)c1ccc(NC(=S)N2CCCC(CO)C2)cc1` (centres undefined), which inhibition is on record?
**A.** The inhibition was 35.3%.

**Q.** With `C(=N\Nc1nc(-c2cccnc2)nc2ccccc12)/c1ccccc1` as the compound, how does the inhibition read?
**A.** The inhibition was -5.2%.

**Q.** With `COC(=O)C1c2ccccc2-c2ccccc21` as the compound, how does the inhibition read?
**A.** The inhibition was -7.3%.

**Q.** How did the inhibition turn out when `CN1/C(=C\C=C2/SC(=S)N(CC(=O)O)C2=O)C(C)(C)c2ccccc21` was run?
**A.** The inhibition was 77.1% [at 20 µM] (active).

**Q.** `CC(C)Oc1ccc(N2CC(C(=O)Nc3ccccn3)CC2=O)cc1` (centres undefined) was tested. Which inhibition did it give?
**A.** Its inhibition is 19.8% [at 20 µM].

**Q.** With `Cc1ccc2cccc(NS(=O)(=O)c3ccccc3)c2n1` as the compound, how does the inhibition read?
**A.** The inhibition was 83.9% (active).

**Q.** With `C/C(=N\NC(=O)C1COc2ccccc2O1)c1ccc(C)o1` (centres undefined) as the compound, how does the inhibition read?
**A.** The inhibition was 13.3%.

**Q.** Which inhibition does the source give for `COc1cccc(N2C(=O)C3C(C2=O)C3(c2ccccc2)c2ccccc2)c1` (centres undefined) here?
**A.** The inhibition was -3.2%.

**Q.** With `CCOc1ccc(N2CC(C(=O)Nc3ccncc3)CC2=O)cc1` (centres undefined) as the compound, how does the inhibition read?
**A.** The inhibition was 15.6%.

**Q.** Which inhibition does the source give for `CCCOc1cccc(-c2cc(C(=O)N/N=C/c3cccnc3)c3ccccc3n2)c1` here?
**A.** Its inhibition is -14%.

**Q.** For `O=C(C1CC1)N1N=C(c2ccc(F)cc2)CC1(O)C(F)(F)F` (centres undefined), which inhibition is on record?
**A.** The inhibition was 26.6% [at 20 µM].

**Q.** How did the inhibition turn out when `CCCN1C(=O)/C(=C\C=C2/Sc3ccccc3N2CC)SC1=S` was run?
**A.** The inhibition was -42.6% [at 20 µM].

**Q.** For `CCOC(=O)N1CCN(S(=O)(=O)c2ccc(C(=O)N(CCCN(C)C)c3nc4ccc(Cl)cc4s3)cc2)CC1`, which inhibition is on record?
**A.** Its inhibition is -7.9%.

**Q.** With `Cc1c(Cl)cccc1NC(=S)N1CCCN(Cc2ccccc2F)C1` as the compound, how does the inhibition read?
**A.** The inhibition was -15.1%.

**Q.** Which inhibition does the source give for `O=C(CNC(=O)c1ccco1)OCC(=O)c1ccc(Br)cc1` here?
**A.** The inhibition was -35%.

**Q.** `C/C(=N\NC(=O)C(c1ccccc1)c1ccccc1)c1ccccn1` was tested. Which inhibition did it give?
**A.** The inhibition was 81.1% (active).

**Q.** How did the inhibition turn out when `Cc1ccc2nc(N3C(=O)CNC3=S)sc2c1` was run?
**A.** Its inhibition is 45.5%.

**Q.** How did the inhibition turn out when `O=C(CCN1C(=O)[C@@H]2Cc3ccccc3CN2C1=O)N[C@H](Cc1ccccc1)C(=O)O` was run?
**A.** The inhibition was -10% [at 20 µM].

**Q.** `CN1CC(=O)N(CC(=O)NCc2ccc(F)cc2)c2ccccc2C1=O` was tested. Which inhibition did it give?
**A.** Its inhibition is 3%.

**Q.** For `COc1ccc(N(CC(=O)Nc2ccc(S(=O)(=O)N3CCOCC3)cc2)S(=O)(=O)c2ccccc2)cc1`, which inhibition is on record?
**A.** The inhibition was -0.6%.

**Q.** With `CC(NC(=O)Cn1nc(C(=O)O)c2ccccc2c1=O)C12CC3CC(CC(C3)C1)C2` (centres undefined) as the compound, how does the inhibition read?
**A.** The inhibition was -21.3%.

**Q.** `Cc1oc2c(c(=O)c1C)C(=O)CC(c1ccccc1)C2` (centres undefined) was tested. Which inhibition did it give?
**A.** Its inhibition is -21.1%.

**Q.** For `O=C(NC(NC(=S)Nc1cccc(Cl)c1)C(Cl)(Cl)Cl)OCc1ccccc1` (centres undefined), which inhibition is on record?
**A.** The inhibition was 5.1%.

**Q.** With `Cc1ccc(C)n1-n1c(C)nc2scc(-c3ccccc3)c2c1=O` as the compound, how does the inhibition read?
**A.** The inhibition was -3.4%.

**Q.** For `C/C=N/NC(=O)CCNC(=O)c1ccccc1`, which inhibition is on record?
**A.** Its inhibition is -40%.

**Q.** For `COCCn1c(SCC(=O)N2CCCC2)nnc1-c1ccco1`, which inhibition is on record?
**A.** The inhibition was 10.6%.

**Q.** How did the inhibition turn out when `COc1ccc(C(=O)N/C(=C/c2ccco2)C(=O)N2CCCCCC2)cc1` was run?
**A.** Its inhibition is -0.8%.

**Q.** With `CCCCC(CC)C(=O)NCc1ccc(F)cc1` (centres undefined) as the compound, how does the inhibition read?
**A.** Its inhibition is 8%.

**Q.** With `CCOc1ccc(NC(=O)c2ccc(NC(=S)NC3CCCCC3)cc2)cc1` as the compound, how does the inhibition read?
**A.** The inhibition was 5.4% [at 20 µM].

**Q.** For `COC(=O)c1sc(N)c(C(=O)OC)c1CSc1nnnn1C`, which inhibition is on record?
**A.** The inhibition was -5.2%.

**Q.** For `O=C(O)c1ccccc1NS(=O)(=O)c1cccc2cccnc12`, which inhibition is on record?
**A.** Its inhibition is 1.8%.

**Q.** With `COc1cccc2sc(Nc3nc(-c4ccncc4)cs3)nc12` as the compound, how does the inhibition read?
**A.** The inhibition was -21.7%.

**Q.** Which inhibition does the source give for `Cc1nn(-c2ccc(N3CCCCC3)nn2)c(C)c1CCC(=O)Nc1ccc(F)c(F)c1` here?
**A.** Its inhibition is -31.5%.

**Q.** For `CC(C)CNC(=S)N(CCCN(C)C)Cc1cc2cc3c(cc2[nH]c1=O)OCCO3`, which inhibition is on record?
**A.** The inhibition was -1.3% [at 20 µM].

**Q.** `O=C(COc1ccccc1)Nc1nnc(S(=O)(=O)N2CCCC2)s1` was tested. Which inhibition did it give?
**A.** Its inhibition is -9.4%.

**Q.** With `Cc1csc(SCC(=O)NC(=O)C2CCCCC2)n1` as the compound, how does the inhibition read?
**A.** The inhibition was -17.4%.

**Q.** How did the inhibition turn out when `CN(C)c1nc(=NCc2ccco2)ss1` was run?
**A.** The inhibition was 83.2% (active).

**Q.** With `COc1ccc(-c2nn(CCC(=O)O)cc2/C=C/C(=O)O)cc1[N+](=O)[O-]` as the compound, how does the inhibition read?
**A.** The inhibition was 2.1%.

**Q.** `Cn1c(=O)c(C(=O)NCc2ccccc2Cl)c(O)c2ccccc21` was tested. Which inhibition did it give?
**A.** The inhibition was -41.3% [at 20 µM].

**Q.** How did the inhibition turn out when `CN1C(=CC=C2C=C(I)C(=O)C(I)=C2)C(C)(C)c2ccccc21` was run?
**A.** Its inhibition is 68.2% (active).

**Q.** For `Cc1cc(NC(=O)c2cc(C3CC3)on2)n(-c2ccccc2)n1`, which inhibition is on record?
**A.** The inhibition was -9.5%.

**Q.** How did the inhibition turn out when `COc1cccc(-n2nc(C#N)c(Cl)cc2=O)c1` was run?
**A.** Its inhibition is 32.8%.

**Q.** `Cc1ccc(NC(=O)c2nc(S(=O)(=O)Cc3ccccc3)ncc2Cl)cc1` was tested. Which inhibition did it give?
**A.** Its inhibition is 14%.

**Q.** Which inhibition does the source give for `Oc1ccc(N=Nc2nc(-c3ccccc3)c(-c3ccccc3)[nH]2)cc1` here?
**A.** The inhibition was 32.4%.

**Q.** For `C(=N\Nc1nc(-c2ccccn2)nc2ccccc12)/c1ccccc1`, which inhibition is on record?
**A.** The inhibition was 76.2% (active).

**Q.** How did the inhibition turn out when `O=C1C(Cl)=C(Nc2ccccc2)C(=O)c2ccccc21` was run?
**A.** Its inhibition is 15.5%.

**Q.** Which inhibition does the source give for `O=C(O)c1ccc(N/N=C/c2cccc3nccnc23)cc1` here?
**A.** The inhibition was 14.2%.

**Q.** With `CCN(CC)S(=O)(=O)c1cc(OC)ccc1N=Nc1ccc(O)c2ncccc12` as the compound, how does the inhibition read?
**A.** The inhibition was -5.1%.
